In PubChem BioAssay (NCI) one finds growth data, which are given here for 31 compounds.

Common to all, as to assay: NCI-60 one-dose screen, 48 h (100 = growth as untreated, 0 = no growth, -100 = all killed)
What all share (conditions): 10 µM unless noted

Assay [1] relates to T-47D breast.
Assay [2] has as its system BT-549 breast.
Assay [3] has as its system MDA-MB-435 melanoma.
Assay [4] has as its system SW-620 colon.
In assay [5] the test system is MCF7 breast.
The test system of assay [6] is HCT-116 colon.
Assay [7] relates to HCC-2998 colon.
For assay [8], the system named is KM12 colon.

The structures appear in SMILES notation. About 83,000 compounds went through this panel and 20% of them were active in at least one assay; those are over-represented in the sample as a whole.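 How to read the values: 0–100, growth inhibition (40 = 60% inhibited); 0, no net growth; -100 to 0, cell death (-40 = 40% of starting cells died; -100 = all dead).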 Values without a mark were called inactive. Active and inactive are the calls of the source. How the source made its calls: active means growth percent below 10; inactive means the rest.

For the compound `COc1ccc(C(=O)COc2cccc(/C=C3\CSc4ccc(Cl)cc4C3=O)c2)cc1`, the growth in assay [1] was 70.4%; in assay [2], 42.5%; in assay [3], 93.2%; in assay [4], -65.9% (active); in assay [5], -11.8% (active); in assay [6], 53.9%. The growth in assay [7] was 95.2%.

For the compound `CCOc1cc(CCNS(=O)(=O)c2ccc(C)cc2)c(C(C)=O)cc1OCC`, the growth in assay [1] is 66% [100 µM]; in assay [2], 73.4% [100 µM]; in assay [3], 99.4% [100 µM]; in assay [4] it was 92.9% [100 µM]; in assay [5], 94.9% [100 µM]; in assay [6] it was 77.6% [100 µM]. The growth was 95.5% [100 µM] in assay [7] and 67.2% [100 µM] in assay [8].

On to `Cc1sc2nc(NCCc3cccs3)[nH]c(=O)c2c1C`, for which the growth in assay [1] was 74.6%; in assay [2], 74.7%; in assay [3], 84.2%; in assay [4], 96.4%; in assay [5], 87.3%; in assay [6], 71%. Besides, the values for the growth in assay [7] and in assay [8] were 101% and 92.6%, respectively.

Consider `O=c1c2ccccc2c2nccn2c2cc(Cl)ccc12`, for which the growth was 84.6% in assay [1]; 89% in assay [2]; 94.5% in assay [3]; 80.7% in assay [4]; 122% in assay [5]; 76.4% in assay [6]. Besides, the growth in assay [7] is 67.3%; in assay [8] it was 150%.

Turning to `c1ccc(N2c3nc4ccccc4cc3Sc3cc4ccccc4nc32)nc1`, the growth is 82.6% in assay [1]; 93.2% in assay [2]; 115% in assay [3]; 90.8% in assay [4]; 74% in assay [5]; 98.5% in assay [6]. The growth in assay [7] is 113%.

`NS(=O)(=O)c1cc(C2(O)NC(=O)c3ccccc32)ccc1Cl` (stereo unspecified): the growth was 109% in assay [1]; 97.7% in assay [2]; 101% in assay [3]; 109% in assay [4]; 102% in assay [5]; 98.9% in assay [6]. The growth in assay [7] was 109%; in assay [8], 111%.

Turning to `Nc1nc(Nc2ccccc2SSc2ccccc2Nc2nc(N)nc(C(Cl)(Cl)Cl)n2)nc(C(Cl)(Cl)Cl)n1`, the growth in assay [1] was 15.7%; in assay [2] it was 54.2%; in assay [3] it was 82.9%; in assay [4] it was 68.1%; in assay [5], 75.7%; in assay [6] it was 45.8%. The results for the growth in assay [7] and in assay [8] were 111% and 43.4%, respectively.

For the compound `C[C@H](C(=O)N[C@@H](Cc1ccc(-c2ccccc2)cc1)C(=O)NC1CC(C)(C)N(C)C(C)(C)C1)c1ccc(-c2ccccc2)c(F)c1`, the growth in assay [1] was -52.7% (active); in assay [2] it was -82.5% (active); in assay [3] it was -84.9% (active); in assay [4] it was -76.8% (active); in assay [5], -79.6% (active); in assay [6], -87.6% (active). In addition, the growth in assay [7] is -86.8% (active); in assay [8], -78.6% (active).

For the compound `O=C1C(=O)c2c(nc3ccc(Cl)cn23)-c2ccccc21`, the growth in assay [1] was -55.8% (active); in assay [2], -99.4% (active); in assay [3], -89.5% (active); in assay [4], -100% (active); in assay [5], -88% (active); in assay [6], -95.3% (active). Also, the growth in assay [7] is -95.8% (active); in assay [8], -68.7% (active).

Regarding `CCOC1Oc2ccccc2C(=O)/C1=N/c1nccs1` (stereo unspecified), the growth is 66.5% in assay [1]; 77.1% in assay [2]; 104% in assay [3]; 87.1% in assay [4]; 79.1% in assay [5]; 92.9% in assay [6]. The results for the growth in assay [7] and in assay [8] were 99.7% and 93.5%, respectively.

As to `CC(=O)Nc1ccc(C(=O)COc2ccc(/C=C3\CCc4ccccc4C3=O)cc2)cc1`, the growth in assay [1] was 91%; in assay [2] it was 97.1%; in assay [3], 122%; in assay [4], 113%; in assay [5], 122%; in assay [6], 106%. The growth in assay [7] was 118%.

For the compound `CC1C(=O)NC2=Nc3ccccc3C(=O)NN21` (stereo unspecified), the growth in assay [1] is 81.4%; in assay [2], 96.9%; in assay [3], 111%; in assay [4], 97.8%; in assay [5], 73.9%; in assay [6] it was 90.4%. The figures for the growth in assay [7] and in assay [8] were 100% and 101%, respectively.

On to `COCCOCCOCCOCCOc1ccc2c(c1)C(=O)c1nc3ncccc3c(=O)n1-2`, for which the growth in assay [1] is 11.3%; in assay [2], -95.7% (active); in assay [3], -100% (active); in assay [4], -100% (active); in assay [5] it was -64.6% (active); in assay [6], -32.7% (active). Besides, the growth in assay [7] was -68.1% (active); in assay [8], -57% (active).

With `CCC(C)C1NC(=O)C(CCNCS(=O)(=O)O)NC(=O)C(NC(=O)C(CCNCS(=O)(=O)O)NC(=O)C(NC(=O)C(CCNCS(=O)(=O)O)NC(=O)CCCCC(C)C)C(C)O)CCNC(=O)C(C(C)O)NC(=O)C(CCNCS(=O)(=O)O)NC(=O)C(CCNCS(=O)(=O)O)NC(=O)C(C(C)CC)NC1=O` (stereo unspecified), the growth in assay [1] was 49.2%; in assay [2] it was 66.3%; in assay [3], -56.2% (active); in assay [4] it was 34.8%; in assay [5], 18.7%; in assay [6], 31.7%. Also, the growth in assay [7] is 65.1%.

`O=c1[nH]c(SCc2ccccc2)nc2nc(Nc3ccc(NC(=S)Nc4ccccc4)cc3)nc(-c3ccc(O)cc3O)c12`: the growth in assay [1] is 73.1%; in assay [2] it was 91.7%; in assay [3] it was 104%; in assay [4] it was 96.8%; in assay [5] it was 99.2%; in assay [6] it was 102%. Also, the growth in assay [7] was 98.6%; in assay [8] it was 89.4%.

Turning to `O=C1c2cc3c(cc2-c2c1c1ccc(Cl)cc1c(=O)n2CCCNCCO)OCO3`, the growth is -67.1% (active) in assay [1]; -63.7% (active) in assay [2]; -85% (active) in assay [3]; -73.2% (active) in assay [4]; -73.1% (active) in assay [5]; -74.2% (active) in assay [6]. The growth in assay [7] is -89% (active); in assay [8], -78.4% (active).

For the compound `O[N+]1=CC=CCC1=S.On1ccccc1=S.[Zn]`, the growth in assay [1] was -84.9% (active); in assay [2] it was -84% (active); in assay [3] it was -82.8% (active); in assay [4], -77.2% (active); in assay [5], -75.6% (active); in assay [6], -88.1% (active). Also, the growth in assay [7] was -76.3% (active); in assay [8] it was -88.3% (active).

In the case of `COC(=O)[C@H]1[C@H]2C[C@@H]3c4[nH]c5cc(OC)ccc5c4CCN3C[C@H]2C[C@@H](OC(=O)/C=C/c2cc(OC)c(OC)c(OC)c2)[C@@H]1OC`, the growth in assay [1] was 45%; in assay [2], 67.8%; in assay [3] it was 7.45% (active); in assay [4], 61.3%; in assay [5] it was 29.1%; in assay [6], -28% (active). Further, the results for the growth in assay [7] and in assay [8] were 105% and 40.5%, respectively.

As to `COC(=O)[C@H](Cc1cn(C)cn1)NC(=O)[C@H](Cc1ccccc1)NC(=O)Nc1cc(C(F)(F)F)cc(C(F)(F)F)c1`, the growth was -55.3% [100 µM] (active) in assay [1]; -95.5% [100 µM] (active) in assay [2]; -85.4% [100 µM] (active) in assay [3]; -46.2% [100 µM] (active) in assay [4]; -60.8% [100 µM] (active) in assay [5]; -91.5% [100 µM] (active) in assay [6]. Also, the growth in assay [7] is -86.9% [100 µM] (active); in assay [8] it was -92.2% [100 µM] (active).

Regarding `COc1ccc2c(c1)CC/C(=C\c1ccc(OCC(=O)Nc3nc4ccccc4s3)cc1)C2=O`, the growth in assay [1] is 88.3%; in assay [2], 83.6%; in assay [3], 100%; in assay [4] it was 93.9%; in assay [5], 98.4%; in assay [6] it was 89.1%. Further, the growth was 87.6% in assay [7] and 108% in assay [8].

With `CC(=O)/C(=C/c1ccc(Cl)cc1)C(=O)c1ccccc1`, the growth is 83% in assay [1]; 97.4% in assay [2]; 61.4% in assay [3]; 61.3% in assay [4]; 53.1% in assay [5]; 66% in assay [6]. For the same compound, the growth in assay [7] is 99.2%.

Consider `COc1cc(NC(C)CCCN)c2nc(C)ccc2c1Oc1ccc(F)cc1` (stereo unspecified), for which the growth in assay [1] was 87.4%; in assay [2] it was 70.5%; in assay [3], 104%; in assay [4], 67%; in assay [5], 62.1%; in assay [6], 33.9%. Further, the results for the growth in assay [7] and in assay [8] were 21.6% and 78.9%, respectively.

Take `O=C(O)C1C(c2ccccc2)c2ccccc2C(O)C1CO` (stereo unspecified): the growth is 115% in assay [1]; 103% in assay [2]; 116% in assay [3]; 106% in assay [4]; 97% in assay [5]; 101% in assay [6]. Besides, the growth in assay [7] is 106%; in assay [8], 117%.

In the case of `Nc1ccccc1C#Cc1ccccc1C#Cc1ccc(OCCCCCCOc2ccc(C#Cc3ccccc3C#Cc3ccccc3N)cc2)cc1`, the growth is 90.1% in assay [1]; 104% in assay [2]; 97.5% in assay [3]; 98.9% in assay [4]; 74.7% in assay [5]; 110% in assay [6]. For the same compound, the growth is 95.5% in assay [7] and 113% in assay [8].

As to `O=C(CNc1ccc2c(c1)C(=O)c1ccccc1C2=O)Nc1ccc2c(c1)C(=O)c1ccccc1C2=O`, the growth is -65.5% (active) in assay [1]; -80.4% (active) in assay [2]; -82.4% (active) in assay [3]; -89.9% (active) in assay [4]; -71.1% (active) in assay [5]; -90.2% (active) in assay [6]. For the same compound, the results for the growth in assay [7] and in assay [8] were -93.3% (active) and -91.4% (active), respectively.

In the case of `CC1CC=CCC1C1OCC(C)(C)CO1` (stereo unspecified), the growth was 75.3% in assay [1]; 99.9% in assay [2]; 105% in assay [3]; 102% in assay [4]; 101% in assay [5]; 97.5% in assay [6]. In assay [7], the growth is 113%.

Take `COc1ccc(CCN2C(=O)CCC3=C2CCCC3=O)cc1OC`: the growth in assay [1] is 104%; in assay [2], 104%; in assay [3], 103%; in assay [4], 107%; in assay [5], 92.6%; in assay [6], 100%. The growth in assay [7] is 103%.

Consider `COc1cc(/C=N/NC(=O)c2ccc(C(F)(F)F)nc2Nc2cc(Cl)ccc2C)cc(OC)c1OC`, for which the growth is 84.7% in assay [1]; 99.6% in assay [2]; 97.7% in assay [3]; 97% in assay [4]; 104% in assay [5]; 99% in assay [6]. Besides, the growth is 104% in assay [7] and 108% in assay [8].

Regarding `CC1c2ccccc2-c2ccccc2N1C` (stereo unspecified), the growth is 85.7% in assay [1]; 103% in assay [2]; 119% in assay [3]; 108% in assay [4]; 99.4% in assay [5]; 96% in assay [6]. For the same compound, the growth was 105% in assay [7] and 104% in assay [8].

For `COc1c(Br)cc(C(c2cc(Br)c(OC)c(Br)c2)c2ccccc2C(=O)O)cc1Br`, the growth in assay [1] was 93.6%; in assay [2], 82.8%; in assay [3], 104%; in assay [4], 99.9%; in assay [5] it was 96.5%; in assay [6] it was 90.2%. Moreover, the growth in assay [7] was 97.8%; in assay [8] it was 103%.

On to `OC(c1ccccc1)C(NCc1ccccc1)c1ccccc1` (stereo unspecified), for which the growth in assay [1] was 91.7%; in assay [2], 98.7%; in assay [3], 78.9%; in assay [4] it was 92.9%; in assay [5] it was 97.1%; in assay [6], 66.1%. The growth in assay [7] was 105%; in assay [8] it was 102%.
